Hits are enriched below; roughly 3.3% of the tested compounds scored in any of these assays.
FAK inh – FAK (human) kinase inhibition; Q05397; biochemical FAK kinase activity assay; inhibition, %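 (tested at 7 µM)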; hit rate 0.84% among 97,000; in the data active = inhibition above about 19%;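 note: 0% = DMSO and 100% = reference compound high control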
Smad3 inh – inhibitors of human Smad3 transcription factor binding; TR-FRET Smad3/Dy647-FoxH1 peptide binding, europium anti-His; P84022; hit rate 0.29% among 88,000; inhibition, % at 25 µM;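 active = compounds that reduce the energy-transfer binding signal between the protein and its labelled peptide by more than half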;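 note: 0% = Smad3 plus labelled peptide maximal FRET and 100% = peptide-only background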
ERa SRC1 pot – ER-alpha (human) coactivator binding potentiation. P03372. TR-FRET ERalpha-LBD/SRC-Cy5 coactivator binding, 2 h; 100 = basal binding, no effect. coactivator binding (% of control), % at 25.6 µM. hit rate 1.3% among 86,000. AID 639; in the data active = activity above about 200%;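 note: binding measured in presence of low estradiol as agonist stimulus; 0% = peptide alone without receptor and 100% = receptor with peptide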
ERa coact inh – blocks coactivator binding to human estrogen receptor alpha. P03372. TR-FRET ER-alpha LBD / SRC-1 peptide, estradiol-bound. inhibition, % at 25.6 µM. hit rate 1.7% among 86,000. AID 629; in the data active = inhibition above about 50%;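 note: 0% = receptor plus peptide control and 100% = peptide only without receptor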
ERb SRC1 inh – ER-beta (human) coactivator binding inhibition; TR-FRET ER-beta LBD / SRC1-Cy5 peptide binding; receptor agonist-loaded with 1 µM estradiol; inhibition, % at 25.6 µM; hit rate 1.3% among 86,000; AID 633;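 active = compounds whose percent inhibition of the receptor-coactivator binding signal exceeds about 50% in the single-dose screen, limit read from the data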;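 note: 0% = receptor plus peptide wells without compound and 100% = peptide-only wells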
Target sequence (Q92731 whole entry, looked up, the tested form may be a part): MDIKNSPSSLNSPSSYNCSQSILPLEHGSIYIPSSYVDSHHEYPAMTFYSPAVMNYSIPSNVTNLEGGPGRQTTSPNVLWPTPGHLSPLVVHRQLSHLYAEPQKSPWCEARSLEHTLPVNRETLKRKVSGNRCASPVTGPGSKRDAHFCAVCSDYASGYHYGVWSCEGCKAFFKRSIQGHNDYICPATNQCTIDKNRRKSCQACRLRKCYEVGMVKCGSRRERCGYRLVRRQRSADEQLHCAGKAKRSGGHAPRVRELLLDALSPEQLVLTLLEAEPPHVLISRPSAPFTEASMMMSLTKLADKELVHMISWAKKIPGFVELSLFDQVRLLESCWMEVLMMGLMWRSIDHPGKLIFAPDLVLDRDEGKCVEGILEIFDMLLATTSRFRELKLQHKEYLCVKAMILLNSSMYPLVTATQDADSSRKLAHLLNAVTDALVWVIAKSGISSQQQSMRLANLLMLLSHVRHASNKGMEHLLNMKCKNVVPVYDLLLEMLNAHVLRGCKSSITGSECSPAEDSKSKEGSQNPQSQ
The depositor's hits bear a star; i = inactive; / = not tested or not shown; [ ] = another dose, or the depositor's remark.

SMILES	FAK inh	Smad3 inh	ERa SRC1 pot	ERa coact inh	ERb SRC1 inh
Nc1ccn([C@H]2O[C@H](CO)[C@@H]3[O][Sn]([c]4ccccc4)([c]4ccccc4)[O][C@@H]32)c(=O)n1	/	7.4	/	/	/
O=C(NCc1ccco1)c1cnn2c(C(F)(F)F)cc(-c3ccccc3)nc12	-4.4	6.7	141.8	6.9	-3.2
COc1ccc2c(C)nc(Nc3nc(C)cc(C)n3)nc2c1	8.1	15.9	242.5*	16.7	26.2
CCCC(c1nnnn1Cc1ccccc1)N1CCC(C(N)=O)CC1 (stereo not given)	-1.1	-8.4	119.1	-5.8	0.3
COc1ccc(NC(=O)Nc2ccc(N(C)C)cc2)cc1	3.0	6.1	74.7	28.1	51.7*[fluorescence artefact?]
N[C@@H](CC1=CS(=O)(=O)c2ccc(Cl)cc21)C(=O)O	/	77.4*	/	/	/
Cc1cc(-c2nn3c(-c4ccccc4)nnc3s2)c2ccccc2n1	15.7	-0.1	98.3	73.5*	36.1
Nc1c(C(=O)NCc2ccccc2)nnn1Cc1ccc(F)cc1	/	3.2	105.5	6.3	-7.6
c1ccc2sc(N3CCOCC3)nc2c1	-1.3	-0.8	93.7	7.3	-3.7
CCOc1ncccc1C(=O)OCc1cc(=O)oc2c(C)c(C)ccc12	/	-26.8	286.7*[fluorescence artefact?]	47.8	43.7
O=C(Nc1ccc(-c2noc(-c3cccs3)n2)cc1)c1cccnc1	-1.3	-0.3	363.5*	-17.0	2.0
CCCCCOc1ccc(Br)cc1/C(C)=N/NC1=NCCN1	2.2	1.1	21.0	65.9*[fluorescence artefact?]	18.0
c1ccc(-c2noc(-c3cccnc3)n2)nc1	0.9	1.6	113.9	-1.6	-9.0
Cc1occc1-c1nnc(SCc2cc(=O)n3cc(Br)ccc3n2)n1C	-2.4	7.7	120.5	61.1*	52.8*
Fc1ccc2c(c1)C1C=CCC1C(c1cc3c(cc1Br)OCO3)N2 (stereo not given)	4.2	/	/	/	/
C=CCNC(=O)C1CC(=O)N(c2ccc(Br)cc2)C1 (stereo not given)	-2.9	9.4	100.4	-3.6	95.2*[fluorescence artefact?]
O=C(O)c1cc2c(cc1S(=O)(=O)O)[C@@H]1[C@@H]([C@H]3[C@H]2[C@]2(Cl)C(Cl)=C(Cl)[C@@]3(Cl)C2(Cl)Cl)[C@]2(Cl)C(Cl)=C(Cl)[C@@]1(Cl)C2(Cl)Cl	/	31.8	/	/	/
COc1ccc(-n2c(N)c(C(=O)NCc3ccco3)c3nc4ccccc4nc32)c(OC)c1	2.0	11.0	72.0	21.5	21.3
Cn1c(C(=O)NCCCN2CCCCCC2)cc2c(=O)n(C)c3ccccc3c21	12.6	5.5	120.4	53.3*[fluorescence artefact?]	0.7
O=C(O)c1ccc(N2CCCCC2)cc1	/	2.8	86.4	-5.2	9.4
CCSc1nc2ccccc2n1C(=O)Oc1ccccc1	-2.1	-6.6	496.8*[fluorescence artefact?]	-45.0	4.2
COc1ccc2ccc3c(c2c1)N=CC1(O3)N(C)c2ccccc2C1(C)C (stereo not given)	16.7	3.4	104.2	-12.8	0.3
CC(C)c1ccc(/C=c2\sc3nc(-c4ccncc4)nn3c2=O)cc1	-2.2	/	/	/	/
Nc1ccc(N=Nc2c(S(=O)(=O)O)cc3ccccc3c2S(=O)(=O)O)cc1	/	8.8	/	/	/
O=C(Nc1nnc(C2CCCO2)s1)c1ccc(Br)cc1 (stereo not given)	1.6	4.5	44.4	20.8	53.7*
SMILES	FAK inh	Smad3 inh	ERa SRC1 pot	ERa coact inh	ERb SRC1 inh
O=C(Nc1cccc(NC(=O)c2ccc(-c3ccc(Br)cc3)o2)c1)c1ccco1	1.9	10.1	108.0	71.1*[fluorescence artefact?]	22.3
O=C(Nc1nc(-c2ccco2)c(-c2ccco2)s1)C1CC(=O)N(c2ccc3c(c2)OCCO3)C1 (stereo not given)	/	-8.6	121.6	47.4	70.5*[fluorescence artefact?]
COc1cc2nc(N3CCNCC3)nc(N)c2cc1OC	-0.8	5.5	88.5	86.9*[fluorescence artefact?]	-7.8
O=C(O)[C@@H]1[C@H](C(=O)Nc2ccccc2)[C@@H]2C=C[C@H]1O2	/	9.3	/	/	/
Cc1ccc(NC(=O)c2ccco2)c(NC(=O)Cc2cccs2)c1	1.7	-15.7	115.1	-6.2	-1.2
CN(C)c1ccc(N=Cc2ccco2)cc1	4.7	21.0	66.0	29.1	70.1*
O=C(CCc1ccccc1)Nc1ccc(N2CCOCC2)cc1	/	12.9	111.2	3.9	59.1*
O=C1c2ccccc2C(=O)C1c1ccc2ccccc2n1	/	33.3	217.3*[fluorescence artefact?]	51.6*[fluorescence artefact?]	34.1
O=S(O)O.O=S(O)O.[Co].[NH2-].[NH2-].[NH2-].[NH2-]	/	6.5	/	/	/

Assay outcomes from PubChem.
